This is part of a sample that, as a whole, favours compounds with a hit. Of some 83,000 tested, about 20% had one in any assay.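 Single-concentration screen, 48 h exposure, 96-well plates. Endpoint: percent growth. Below 10 = active.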 Activity calls are given as the source filed them.

For this assay, the system named is HCC-2998 colon. Put plainly: NCI-60 one-dose screen, 48 h (100 = growth as untreated, 0 = no growth, -100 = all killed). The conditions noted are these: 10 µM unless noted. The method, then: Growth inhibition of the HCC-2998 human tumor cell line is measured as a screen for anti-cancer activity. Cells are grown in 96 well plates and exposed to the test compound for 48 hours. Compounds are tested at a single concentration, which is 10^-5 M for most compounds. The reported endpoint is percent growth (GI% or GIPRCNT), where numbers from 0 - 100% represent growth inhibition, and numbers from -100% - 0 represent cell death. For example, a value of 40 represents 60% growth inhibition. A value of 0 means no net growth occurred over the course of the experiment. A value of -40 indicates 40% of cells at the beginning of the experiment died by the end of the experiment. A value of -100 means all cells are dead at the end of the experiment.
NCI-60 Human Tumor Cell Lines Screen was performed using the standard one-dose NCI protocol, which is described in more detail at https://dtp.cancer.gov/discovery_development/nci-60/default.htm.
Compounds with GIPRCNT values below 10 were considered active. Activity score was based on GIPRCNT using the following formula: […]
Score is 0 for GIPRCNT values of 100 or above, 50 for GIPRCNT values of 0, and 100 for GIPRCNT values of -100.
Turning to `COc1ccc(-c2nc(SCCC(C)C)nc(N/N=C\c3ccc(O)cc3)c2C#N)cc1`, the growth is 86.8% (inactive).
Then `C/C(=C(/c1ccc(O)cc1)c1ccc(OCCN(C)C)cc1)c1ccc(Cl)cc1`, with 7.02% (active); and `O=c1[nH]c(CCl)nc2c1cnn2-c1ccccc1`, with 105% (inactive); and `CCOC(=O)c1c(Nc2ccccc2)nn2c(-c3ccc(OC)c(OC)c3)ccnc12`, with 52.2% (inactive).
Then `CCOC(=O)c1c(NC(=O)c2ccc(C(C)(C)C)cc2)sc2cc(OCCN3CCCCC3)ccc12`, with 87% (inactive); and `O=c1cc(-c2ccccc2)nc2sc(-c3c[nH]c4ccc(Br)cc34)nn12`, with 109% (inactive).
Take `COc1ccc(NS(=O)(=O)c2ccc(-c3cnc(C4CC4)o3)cc2)cc1Cl`: the growth is 53.1% (inactive).
With `CC1CCN(S(=O)(=O)c2ncsc2-c2ccccc2)CC1`, the growth was 97.4% (inactive).
With `Cc1ccc(C2CC(c3ccc(Nc4nc(NCCO)nc(Nc5ccc(Cl)cc5)n4)cc3)=Nc3c(N)nc(N)nc3N2)cc1` (stereo not given), the growth was -65.3% (active).
Then `CC1CCc2c(sc3nc(SCC(=O)N/N=C/c4ccc(Cl)cc4)n(-c4ccccc4)c(=O)c23)C1` (stereo not given), with 112% (inactive); and `N#Cc1ccc(S(=O)(=O)Nc2ccc(-c3cnc(N)[nH]3)cc2)cc1`, with 105% (inactive); and `COc1cc(C2=NN(C(C)=O)C(c3ccc(N4CCOCC4)cc3)C2)cc(OC)c1OC` (stereo not given), with 107% (inactive).
For `CC(C)=CCC[C@](C)(O)[C@H]1CC[C@]2(C)[C@@H]1CC[C@@H]1[C@@]3(C)CCC(NC(=O)c4ccccc4C(=O)O)C(C)(C)[C@@H]3CC[C@]12C` (stereo not given in full), the growth is 96.5% (inactive).
Then `Cc1ccc(/C=C/CC(=O)Nc2ccc(C(=O)Nc3ccc(F)cc3N)cc2)cn1`, with 64.6% (inactive); and `C#Cc1ccc(NC(=O)c2ccc(/C=C/C(=O)c3nccn3C)cc2)c(F)c1`, with 82.6% (inactive).
Then `COc1ccc2c(ccn2C(=O)N2c3ccccc3Sc3ccccc32)c1`, with 48.9% (inactive); and `Nc1nc(N)c2c(n1)NC(c1ccccc1)CC(c1ccc(Nc3nc(NCCO)nc(Nc4ccc(Cl)cc4)n3)cc1)=N2` (stereo not given), with 68.9% (inactive).
Then `O=C(CN1CCN(c2cc(=O)n(-c3ccccc3)c3ccccc23)CC1)Nc1ccc([N+](=O)[O-])cc1`, with 105% (inactive); and `Cc1cn(-c2cc(NC(=O)c3cncc(C#Cc4cnc5ccc(O[C@H]6CCOC6)nn45)c3)cc(C(F)(F)F)c2)cn1`, with 84.7% (inactive); and `NS(=O)(=O)c1ccc(Nc2nc(N/N=C/c3ccc(F)cc3)nc(Nc3ccccc3)n2)cc1`, with 55.4% (inactive).
Consider `CC[C@@](C)(NC(=O)C(C)(C)NC(=O)[C@@H](NC(=O)[C@@H]1CCCN1C(=O)C(C)(C)NC(=O)[C@H](CC(C)C)NC(=O)CNC(=O)C(C)(C)NC(=O)[C@@H](NC(=O)C(C)(C)NC(=O)[C@H](CCC(N)=O)NC(=O)[C@H](C)NC(=O)C(C)(C)NC(=O)[C@H](C)NC(=O)C(C)(C)NC(=O)[C@H](C)NC(=O)C(C)(C)NC(C)=O)C(C)C)C(C)C)C(=O)N[C@@H](CCC(N)=O)C(=O)N[C@@H](CCC(N)=O)C(=O)N[C@H](CO)CC1CCCCC1`, for which the growth is 28.9% [5 µM] (inactive).
With `C/C=C/[C@@H]1C=C[C@@H]2C[C@H](C)CC[C@H]2[C@]1(C)/C(O)=C1/C(=O)[C@H](CO)N(C)C1=O`, the growth is 57% (inactive).
For the compound `CCN1C(=O)N(CC)C2SC(N/N=C/c3ccc(F)cc3)=NC21` (stereo not given), the growth was 14.1% (inactive).
In the case of `CCN(CC)CCN1C(=O)c2c(c3c4cc(Br)ccc4[nH]c3c3ccc4ccccc4c23)C1=O`, the growth is -89.5% (active).
On to `CCOC(=O)CC(=O)CSC1=NC2C(NN1)N(C)C(=O)N2C` (stereo not given), for which the growth was 105% (inactive).
Then `C=CCn1c(SCC(=O)Nc2cccc(C(=O)/C=C/c3ccc(Br)cc3)c2)nc2ccccc2c1=O`, with 93.8% (inactive); and `COCCC[C@H]1O[C@@](O)([C@H](C)[C@@H]2CC(OC)C(O)/C=C(C)/C=C(C)/C=C(\C)C(OC3O[C@@H](C)[C@H](O)C(O)[C@@H]3O)C(C)/C=C(C)/C=C(OC)/C=C(\C)C(=O)O2)C(OC)C(O)[C@]1(C)O[C@H]1C[C@@H](O)[C@H](O[C@H]2C[C@](C)(O)[C@H](O)C(C)O2)C(C)O1` (stereo not given in full), with 56.4% (inactive).
Regarding `COc1ccc([C@H]2[C@H](O)C(=O)N2c2cc(OC)c(OC)c(OC)c2)cc1O`, the growth is 19.5% (inactive).
Then `CCN(CC)Cc1c(-c2cccc(OC(F)(F)F)c2)[nH]c2ccc(N3CCCC3)cc2c1=O`, with 87% (inactive); and `Oc1ccc(CSc2nnc(-c3ccncc3)n2-c2ccccc2)c2cccnc12`, with 35.9% (inactive).
For the compound `COc1cc(CNC(=O)/C=C/c2ccccc2)ccc1OCC(=O)NO`, the growth is 104% (inactive).
`Cc1[nH]nc2ccc(-c3nc4cnc(N5CCN(C)CC5)cn4c3Nc3ccc(F)cc3Br)cc12`: the growth is 69.8% (inactive).
As for `CCOC(=O)c1ccc(N/C=C/C(=O)c2ccccc2)cc1`, the growth was 109% (inactive).
Then `C/C(Cc1ccc(Cl)cc1)=C(/c1ccccc1)c1ccc(OCCN)cc1`, with 99% (inactive); and `CCOC(=O)c1c(NCC(=O)Nc2cccc(Cl)c2)sc2c1CCCC2`, with 103% (inactive); and `O=C(Nc1cccc(Cl)c1)Nc1nc2ccc(-c3cccc4ccccc34)cc2s1`, with 57.3% (inactive).
Then `CS(=O)(=O)c1nccc(-c2c(-c3ccc(F)c(OCCc4ccccc4)c3)nc3sccn23)n1`, with -46.4% (active); and `CC(=O)c1ccc(NC(=O)COc2ccc(C3SCC(=O)N3c3ccc(Br)cc3)cc2)cc1` (stereo not given), with 103% (inactive).
With `CC(=O)Nc1cccc(-n2cnc3cc(-c4ccc(O)cc4)ccc32)c1`, the growth was 79.6% (inactive).
For the compound `COc1cc(/C=N/n2cnc3oc(-c4ccccc4)cc3c2=N)cc(CN2CCCC2)c1O`, the growth is 98.5% (inactive).
